Bioassay records (PubChem)
ALDH1A1 inh: qHTS Assay for Inhibitors of Aldehyde Dehydrogenase 1 (ALDH1A1). actives 7.3% (n = 220,000). Potency, µM (highest dose often 75.3 µM), for inactives: at the top dose activity, negative = inhibition, most hits filed as inhibitors. Aldehyde dehydrogenase 1A1 (Homo sapiens), P00352. Purified ALDH1A1, NADH fluorescence, propionaldehyde substrate; active = well fitted inhibition curve with a large enough effect, not every such curve was filed as active; inconclusive = small, poorly fitted or top-dose-only effect, or another doubt; inactive = no such curve, though single readings can be large or run the other way;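 also: plate controls were no enzyme wells and a reference inhibitor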
HTT ATP protect: qHTS Multiplex Assay to Identify Dual Action Probes in a Cell Model of Huntington: Cytoprotection (ATP). Potency, µM (doses to about 56.4 µM), for inactives: cytoprotection (ATP increase), hits mostly activators. PC12 HTT-Q103 induced, cytoprotection, ATP luminescence, 40 h. actives 0.14% (n = 230,000); also: % of control where 0% means no effect; nearly all actives have a fitted effect of over 45% in size
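Compounds were screened for protection of PC12 cells against cell death after tebufenozide induction (100 nM final) of mutant Huntingtin exon 1 (Q103) fused to GFP.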
HPGD inh: qHTS Assay for Inhibitors of HPGD (15-Hydroxyprostaglandin Dehydrogenase). purified HPGD, NADH fluorescence kinetic, PGE2 substrate. Potency, µM, inactives show at the top dose activity change, negative = inhibition, hits mostly inhibitors. actives 4.3% (n = 150,000). 15-hydroxyprostaglandin dehydrogenase [NAD(+)] (Homo sapiens), P15428; active = well fitted inhibition curve with a large enough effect, not every such curve was filed as active; inconclusive = small, poorly fitted or top-dose-only effect, or another doubt; inactive = no such curve, though single readings can be large or run the other way; also: % is scaled to controls: 0 for no effect and ±100 for the full control effect
Target sequence (P15428 whole entry, looked up): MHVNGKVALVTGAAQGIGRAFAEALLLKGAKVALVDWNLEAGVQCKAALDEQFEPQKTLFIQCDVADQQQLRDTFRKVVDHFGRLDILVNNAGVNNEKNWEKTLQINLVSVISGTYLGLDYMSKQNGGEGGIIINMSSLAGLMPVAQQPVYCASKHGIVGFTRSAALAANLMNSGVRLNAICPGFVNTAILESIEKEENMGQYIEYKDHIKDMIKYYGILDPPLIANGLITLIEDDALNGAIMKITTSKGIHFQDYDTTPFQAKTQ
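NADH formation kinetics: reaction with 30 uM PGE2 and 1 mM NAD+ (final), 20 nM enzyme, Tris-HCl pH 8 with Tween 20, after 15 min compound preincubation at room temperature. Fluorescence change, last versus first of five reads.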
HTT aggregate: qHTS Multiplex Assay to Identify Dual Action Probes in a Cell Model of Huntington: Aggregate Formation (GFP) | PC12 HttQ103-GFP aggregates, Acumen cytometry, 40 h | Potency, µM (doses to about 46.1 µM), without a hit: top-dose activity change, negative = inhibition, hits mostly inhibitors | actives 1.1% (n = 220,000); also: % is scaled to controls: 0 for no effect and ±100 for the full control effect; nearly all actives have a fitted effect of over 60% in size
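Huntingtin Q103 exon 1–GFP aggregates in induced PC12 cells (100 nM tebufenozide) were quantified by cytometry from lysates, with compounds dosed in titration.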
LMNA splice mod: qHTS Assay for Modulators of Lamin A Splicing; HeLa LMNA splicing GFP/RFP minigene ratio, 48 h; Potency, µM (series often up to 46.1 µM), inactives show at the highest dose ratio change, negative = inhibition, hits mostly inhibitors; actives 0.01% (n = 200,000); AID 1487, 2009; active = well fitted inhibition curve with a large enough effect in the signal ratio, with a control signal flat, not every such curve was filed as active; inconclusive = small, poorly fitted or top-dose-only effect, or effect the other way, or a change in a side signal; the % refers to the signal ratio; also: % is scaled to controls: 0 for no effect and ±100 for the full control effect
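S3 HeLa stable clones carrying a lamin A-EGFP splicing minigene plus DsRed2 were seeded at 600 cells/well in Opti-MEM with 2% FBS, pin-dosed and incubated 48 h at 37°C. Acumen cytometry (488 nm) gave the GFP/RFP total-intensity ratio.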
* = called active by the depositor; ? = inconclusive; . = not tested or not shown; [ ] = another dose, or the depositor's remark. A selection: hits, their analogues and other compounds. The true share with any hit is near 8.8%. Unless noted, calls follow the shape of the dose curve; as a rule, active = well fitted curve in the direction sought with a large enough effect; inconclusive = small, poorly fitted or top-dose-only effect, or another doubt; inactive = no such curve, though single readings can be large; an effect the other way counts as inactive or inconclusive. Potency is read from the fitted curve at half-maximal effect.

SMILES	ALDH1A1 inh	HTT ATP protect	HPGD inh	HTT aggregate	LMNA splice mod
CN(Cc1ccccc1NCC(=O)Nc1ccccc1C#N)C1CCCCC1	-5%	-18%	.	11%	?
Cc1onc(-c2ccccc2Cl)c1C(=O)Nc1ccc(F)c(F)c1	4%	0%	-3%	-20%	?
CCCn1c(Sc2nnnn2-c2ccccc2)n[nH]c1=O	-6%	-6%	-6%	26%	?
Cc1ccc(-c2nnn(CC(=O)N(c3ccc4c(c3)OCCO4)C(C(=O)NCC3CCCO3)c3ccc(F)cc3)n2)o1 (configuration not stated)	12%	-12%	.	-18%	.
O=C(Nc1cc(Sc2nc3ccccc3s2)cc([N+](=O)[O-])c1)c1cccc(F)c1F	4%	-36%[10 µM]	-6%	?	?
Cn1nc([N+](=O)[O-])nc1Sc1nnc(-c2ccccc2)o1	?	17%	-7%	?	?
Cc1cc2oc(=O)cc(CN3CCN(Cc4ccc5c(c4)OCO5)CC3)c2cc1C	-20%	31%[10 µM]	-19%	-8%	-4%
O=C(N/N=C/C=C/c1ccco1)c1cnccn1	3.2µM*	13%[10 µM]	.	21%[9.22 µM]	.
CCOC(=O)C1(Cc2ccccc2Cl)CCN(C(=O)c2cnccn2)CC1	-6%	-1%[10 µM]	.	-2%[9.22 µM]	.
Cc1ccc(-c2noc(CSc3nnc(-c4ccncc4)n3-c3ccc(C)cc3)n2)cc1	-15%	-38%	-16%	-18%	-4%
COc1ccc2[nH]cc(CCNS(=O)(=O)Cc3ccccc3)c2c1	-4%	18%[10 µM]	.	10%[9.22 µM]	.
Cc1ccc(C)c(S(=O)(=O)N/N=C/c2cccnc2)c1	8.9µM*	17%[10 µM]	-10%	12%	-5%
O=C(CSc1nccn1Cc1ccc(F)cc1)Nc1ccc2c(c1)OCO2	.	.	.	.	-8%[46 µM]
CN=c1scc(-c2ccccc2F)n1/N=C/c1ccc[nH]1	-1%	-178%	.	-11%	10%[46 µM]
CN(C)CCCN1C(=O)c2cccc3c(Br)ccc(c23)C1=O	22µM*	-42%	.	-20%	?
COc1cc2c(cc1OC)/C(=C/C#N)NC(C)(C)C2	2µM*	-34%	-21%	11%[9.22 µM]	-4%
CCOC(=O)N1CCN(C2=CC(=O)OC23CCCCC3)CC1	?	16%[10 µM]	-11%	28%	8%
Cc1cc(C)nc(-n2nc(C)cc2NC(=O)CN2CCc3ccccc3C2)n1	25µM*	-8%[10 µM]	4%	?	?
CCC(Oc1ccccc1)C(=O)Nc1ccc(OCc2cc(=O)n3ccc(C)cc3n2)cc1 (configuration not stated)	.	.	.	.	9%[46 µM]
O=C(O)CSc1cc(C(=O)c2ccccc2O)cn2c(=O)c3c4c(sc3nc12)CCCC4	.	4%[10 µM]	.	-16%[9.22 µM]	.
S=C(NCc1ccccc1)N1CCn2cccc2C1c1cccnc1 (configuration not stated)	3.5µM*	-18%	.	-7%	.
O=C(CCc1ccccc1)Nc1ccc(S(=O)(=O)N2CCCC2)cc1	13µM*	-18%[10 µM]	.	4%[9.22 µM]	.
CCCCNC(=O)CSc1nc2ccccc2n1S(=O)(=O)c1ccc(Cl)cc1	14%	-7%[10 µM]	2µM*	-2%	-4%
CCc1cccc2c(C(=S)N3CCCC3)c[nH]c12	-9%	-6%[10 µM]	.	-2%[9.22 µM]	.
COC(=O)C1=C(C)NC(=O)/C1=C\c1cc(C)n(-c2ccccc2)c1C	25µM*	-40%	.	-7%	.
SMILES	ALDH1A1 inh	HTT ATP protect	HPGD inh	HTT aggregate	LMNA splice mod
S=c1nc(-c2ccco2)[nH][nH]1	25µM*	-12%[10 µM]	22µM*	10%	-4%
Cc1ccc(C)n1CCN1CCN(CC(=O)Nc2ccc(S(N)(=O)=O)cc2)CC1	25µM*	3%	-7%	?	?
CS(=O)(=O)c1ccc(C2=C(c3ccccc3)C(=O)OC2)cc1	2.8µM*	?	15%	16%	-11%
CN1C(=O)N(C)C2=NNC=NC2(O)C1=O (configuration not stated)	?	-21%	?	.	.
CCOC(=O)CC1=NN(c2ccccc2)C(=O)/C1=C\c1ccc(N(C)C)cc1	5µM*	-23%[10 µM]	-26%	0%	-11%
Cc1ccc(NCc2nnc(SCC(=O)N3CCc4ccccc43)n2C)cc1	8.9µM*	-16%[10 µM]	0%	9%	14%
CCCCNC(=O)Cc1ccc(C)cc1	2%	10%[10 µM]	?	-4%	-8%
Cc1ccc(N/C=C2/Sc3ccccc3NC2=O)cc1	22µM*	-14%	.	-6%[9.22 µM]	?
CCCCOc1ccc(C(=O)N2CCCCCC2)cc1	?	5%[10 µM]	0.79µM*	-19%	-15%
CCNc1nc(N)nc(Oc2ccc(OCCOc3ccccc3)nn2)n1	2%	4%	25µM*	-8%	-8%
CC(C)(C)NC(=O)C(c1ccncc1)N(C(=O)Cn1nnc(-c2ccc(F)cc2)n1)c1ccc(F)cc1 (configuration not stated)	0%	?	.	-12%[9.22 µM]	10%[46 µM]
CC(C)(O)C(=O)NNC(=S)Nc1cccc(C(F)(F)F)c1	?	29%	.	15%	?
CN1C(=O)C(Cl)(Cl)C(=O)c2ccccc21	0.4µM*	-6%[10 µM]	22µM*	?	?
CCOc1ccccc1CNC(=O)CSc1n[nH]c(-c2ccccc2Cl)n1	.	.	.	.	-4%[46 µM]
CCC(C)NC(=O)C1CCC(=O)N(c2ccc3c(c2)OCO3)C1c1ccc(OC)cc1 (configuration not stated)	6.3µM*	3%[10 µM]	-1%	-13%	-8%
CCN(CC)CCn1c2ccccc2c2cnc(N=CN(C)C)c(C#N)c21	?	-87%	?	2%	?
Cc1ccc(S(=O)(=O)Cc2ccc(C(=O)N3CCN(Cc4ccccc4)CC3)o2)cc1	8.9µM*	-1%[10 µM]	-23%	-19%	-6%
CCCCOc1ccc(C2CCC(C(C)=O)C(C)C2)cc1 (configuration not stated)	.	19%[10 µM]	.	-7%[9.22 µM]	.
Cc1cc(NC(=O)Nc2ccc(N(C)C)cc2)c2cc(F)cc(F)c2n1	-7%	-36%	-9%	.	.
CC(=O)NCCn1c(SCC(=O)NCCC2=CCCCC2)nc2ccccc2c1=O	-6%	16%	-7%	9%	16%
Cc1cccc2nc3c(nc12)-c1ccccc1C3=O	.	-5%[10 µM]	.	-15%[9.22 µM]	.
